# Compounds with a hit are over-represented: about 0.87% of the library has one in this group of screens.
# RECQ1 inh-1: inhibitors of human RECQ1 DNA helicase | Potency, µM (top dose mostly 57.3 µM), inactives show top-dose activity, negative = inhibition, usual class: inhibitors | P46063 | 240,000 tested, 0.54% active | RECQ1 DNA unwinding, red fluorescence kinetic read;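 also: plate controls were vehicle for no effect and no enzyme for full effect; nearly all actives have a fitted effect of over 30% in size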
#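 RECQ1T1 50 nM; forked duplex (20 bp + 30-nt ss tails) 200 nM, ATP 2 mM final; pH 8.0, 2 mM MgCl2, 2.5 ug/ml poly(dI-dC); 15 min compound preincubation; discontinuous kinetic read over 2 h at RT.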
# TDP1 inh: blocks human tyrosyl-DNA phosphodiesterase 1. Q9NUW8. recombinant TDP1, AlphaScreen DNA substrate cleavage. Potency, µM (highest dose often 130 µM), without a hit: at the highest dose activity change, negative = inhibition, hits mostly inhibitors. 350,000 tested, 0.28% active. AID 485290; also: nearly all actives have a fitted effect of over 40% in size
# Target sequence (Q9NUW8 whole entry, looked up): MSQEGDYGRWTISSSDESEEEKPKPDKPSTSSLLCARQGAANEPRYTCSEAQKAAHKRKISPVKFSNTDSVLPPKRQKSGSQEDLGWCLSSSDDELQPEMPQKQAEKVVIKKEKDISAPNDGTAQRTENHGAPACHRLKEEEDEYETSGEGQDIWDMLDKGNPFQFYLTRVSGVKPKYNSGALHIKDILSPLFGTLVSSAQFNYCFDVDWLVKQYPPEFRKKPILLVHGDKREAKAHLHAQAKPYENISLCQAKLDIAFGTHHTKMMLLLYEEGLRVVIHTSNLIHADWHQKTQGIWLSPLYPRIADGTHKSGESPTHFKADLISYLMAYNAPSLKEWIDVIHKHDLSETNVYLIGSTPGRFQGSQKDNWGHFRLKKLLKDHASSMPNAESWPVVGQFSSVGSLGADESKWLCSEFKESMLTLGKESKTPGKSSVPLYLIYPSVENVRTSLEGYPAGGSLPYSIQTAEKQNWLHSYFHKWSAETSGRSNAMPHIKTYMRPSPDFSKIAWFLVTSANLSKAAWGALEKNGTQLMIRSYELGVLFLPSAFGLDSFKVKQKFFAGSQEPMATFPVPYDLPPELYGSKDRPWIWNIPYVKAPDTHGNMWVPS
#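 AlphaScreen read-out: signal falls as enzyme removes the 3' tyrosine-FITC from a 5'-biotinylated DNA oligo (15 nM, 5 min, RT). Enzyme was E. coli-made recombinant Tdp1 at 1 nM, exposed to compound for 15 min beforehand; beads 10 ug/ml, 10 min.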
# APEX1 inh: APE1 (human) endonuclease inhibition; AID 2517; 350,000 tested, 0.35% active; recombinant APE1, TAMRA/BHQ-2 abasic DNA cleavage fluorescence; Potency, µM (top dose mostly 65.8 µM), without a hit: top-dose activity change, negative = inhibition, usual class: inhibitors; P27695;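 also: plate controls were vehicle for no effect and reference inhibitor for full effect; nearly all actives have a fitted effect of over 55% in size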
#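 Measures dequenching upon AP-site incision of a 5'-TAMRA/3'-BHQ-2 THF-containing duplex, 50 nM; human APE1 0.75 nM after 15 min room-temperature exposure to compound; kinetic three-point read at one-minute spacing.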
# BLM inh: Bloom syndrome helicase (human) inhibition | recombinant BLM DNA unwinding, fluorescence dequenching | P54132 | 350,000 tested, 0.2% active | Potency, µM (doses to about 56.1 µM), for inactives: top-dose activity change, negative = inhibition, usual class: inhibitors;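 also: plate controls were vehicle for no effect and no enzyme for full effect; nearly all actives have a fitted effect of over 35% in size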
# RGS4 inhibitor: blocks human RGS4-accelerated GTP hydrolysis; P49798; Transcreener GDP fluorescence polarization, RGS4-accelerated GTP hydrolysis; Potency, µM (titrated, usually from 114 µM), for the others: top-dose activity change, negative = inhibition, most hits filed as inhibitors; 390,000 tested, 0.039% active; AID 504845; also: nearly all actives have a fitted effect of over 75% in size
#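 MLSMR compounds (23 nl, pin-transferred) preincubated 10 min at room temperature with a 500nM (2x) first reagent, then RGS4 at 900nM (2x) plus Transcreener GDP mix added; fluorescence polarization (620/688 nm) read before and after 90 min at 30 °C.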
# GCN5L2 inh: inhibitors of human GCN5L2 histone acetyltransferase; Potency, µM (highest dose often 58.9 µM), inactives show at the highest dose activity change, negative = inhibition, most hits filed as inhibitors; GCN5L2 HAT assay, ThioGlo1 CoA-SH fluorescence; Q92830; AID 504327; 390,000 tested, 0.21% active
#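 GCN5L2 (20nM final) in 50mM HEPES, 0.1mM EDTA pH 7.5, 0.01% Tween-20 was preincubated 15 min at room temperature with compound, then given ThioGlo1 (50uM), H3(1-25) peptide (75uM) and acetyl-CoA (70uM); CoA-thiol fluorescence (Ex340/Em540) was read at 0 and 20 min.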
# RECQ1 conf: confirmation of human RECQ1 helicase inhibitors; shares compounds with RECQ1 inh-1; RECQ1 helicase DNA unwinding, fluorescence; Potency, µM (doses to about 229 µM), without a hit: at the top dose activity change, negative = inhibition, usual class: inhibitors; 610 tested, 28% active; AID 2708; also: nearly all actives have a fitted effect of over 45% in size
# RECQ1 ADP FP: counter-screen for RECQ1 inhibitors: ADP displacement. Potency, µM (titrated, usually from 228 µM), for the others: at the top dose activity change, negative = inhibition, usual class: inhibitors. AID 2711. 530 tested, 27% active. ADP fluorescence polarization displacement counterscreen. shares compounds with RECQ1 inh-1; also: nearly all actives have a fitted effect of over 45% in size
# RECQ1 inh-2: RECQ1 helicase inhibition confirmed, round 2; 1,100 tested, 15% active; shares compounds with RECQ1 inh-1; AID 504841; Potency, µM (series often up to 119 µM), for inactives: at the top dose activity, negative = inhibition, hits mostly inhibitors; recombinant RECQ1 DNA unwinding, red fluorescence; also: nearly all actives have a fitted effect of over 50% in size
# An asterisk follows results filed as active; i = inactive; ? = inconclusive; . = not tested or not shown; ! = not active in a repeat; [ ] = another dose, or the depositor's remark. Calls follow the shape of the dose curve; as a rule, active = well fitted curve in the direction sought with a large enough effect; inconclusive = small, poorly fitted or top-dose-only effect, or another doubt; inactive = no such curve, though single readings can be large; an effect the other way counts as inactive or inconclusive. Unless noted, % is scaled to controls: 0 for no effect and ±100 for the full control effect; potency is read from the fitted curve at half-maximal effect.
SMILES,RECQ1 inh-1,TDP1 inh,APEX1 inh,BLM inh,RGS4 inhibitor,GCN5L2 inh,RECQ1 inh-2,others
O=C(Cn1cc(CNCc2ccccc2)nn1)Nc1cc(C(F)(F)F)ccc1Cl,.,-1%,.,.,.,.,.,
COC(=O)c1sc2ccccc2c1NC(=O)c1ccc(S(=O)(=O)N2CC(C)CC(C)C2)cc1 (stereo not drawn),-2%,5%,1%,4%,-19%,53%,.,RECQ1 conf=13%;RECQ1 ADP FP=-15%
c1ccc2c(c1)CCN(C1=Nc3cccc4cccc1c34)C2,13µM*,10%,?,4%,-14%,-3%,-6%,RECQ1 conf=11%[114 µM]
O=C(/C=C/c1ccco1)NC(=S)Nc1ccc(Cl)cn1,25µM*,-7%,?,-10%,7%,3%,-22%,
N#Cc1nc(Nc2ccc(C(F)(F)F)cc2)nc(NC2CCCC2)n1,.,0%,.,.,.,.,.,
COc1ccc(C2Nc3ccccc3C(=O)N2CCc2ccccc2)cc1COc1ccc(NC(C)=O)cc1 (stereo not drawn),.,1%,.,.,.,.,.,
N[C@@H](CO)c1nnc([C@H](CC(=O)O)NC(=O)C2CCNCC2)o1,2%,6%,3%,-1%,-26%,-1%,.,RECQ1 conf=-2%;RECQ1 ADP FP=6%
CC(=O)Nc1ccc(S(=O)(=O)/N=C2\SCCN2S(=O)(=O)c2ccc(NC(C)=O)cc2)cc1,?,-3%,?,4%,15%,-14%,-11%,
CCOC(=O)C(=CNc1ccc(-c2ccco2)c(Cl)c1)C(=O)OCC,?,0%,-3%,-13%,-24%,-8%,-27%,
Cc1noc(C)c1-c1cncnc1Nc1ccccc1,-3%,.,-3%,-2%,.,-20%,.,
CCOC(=O)c1cc(-c2ccccc2)nn1Cc1cc(CC)no1,.,.,-19%,.,10%,-5%,.,
Cc1cc(C(F)(F)F)n2[nH]c(=O)c(N=Nc3ccccc3)c2n1,10µM*,10%,0%,3%,37%,-21%,.,RECQ1 conf=3%[114 µM];RECQ1 ADP FP=13%[91.9 µM]
O=[N+]([O-])c1c(NCCCO)cc(SCc2ccco2)c2nonc12,-5%,3%,2%,-19%,-13%,-6%,.,
Cc1ccc(S(=O)(=O)NC2=NCN(CCOC(=O)c3ccccc3)CN2)cc1,32µM*,4%,3%,3%,8%,0%,1%,
Oc1ccc(C2CNCCc3c2cc(O)c(O)c3Cl)cc1 (stereo not drawn),22µM*,-4%[56.1 µM],-4%,-21%,-18%[56.9 µM],-7%,.,RECQ1 conf=?;RECQ1 ADP FP=45µM*
CCN(c1ccccc1)c1nc(N)nc(C#N)n1,.,0%,.,.,-18%,.,.,
O=C(Cc1cnn(-c2ccccc2)c1)c1ccc(O)c(O)c1O,3.2µM*,-1%,?,-10%,?,-7%,.,RECQ1 conf=-2%[114 µM];RECQ1 ADP FP=30%[91.9 µM]
CC(C)OCCCN1C=C2C(=O)C(C)(OC(=O)C3CCCC3)C(=O)C=C2C=C1c1ccsc1 (stereo not drawn),14%[11.5 µM],8%[12.3 µM],-4%[12.4 µM],-14%[12.4 µM],.,.,.,
O=C(Nc1nc(-c2ccccc2)cs1)Nc1ccc(F)cc1F,?,-5%,-1%,-12%,-12%,-2%,-11%,
N#Cc1ccc(C(=O)N(Cc2ccco2)Cc2cccs2)cc1,.,2%,.,.,-5%,.,.,
COCc1cc(=O)n2[nH]c(-c3ccsc3-n3c(C)ccc3C)cc2n1,?,.,25µM*,?,-34%[11.4 µM],-9%,-24%,
CCN(CC)S(=O)(=O)c1ccc2c(c1)nc(CCC(=O)O)n2CC,i,0%,-1%,4%,-25%,-3%,.,RECQ1 conf=10%;RECQ1 ADP FP=5%
Oc1ccccc1-c1nnc(SCCN2CCOCC2)n1Cc1ccccc1,1.6µM*,0%,-1%,0%,8%,-6%,?,RECQ1 conf=8%[114 µM];RECQ1 ADP FP=-10%[91.9 µM]
Cc1ccc(S(=O)(=O)Nc2ccc(N3CCCCC3)cc2)cc1,?,7%,5%,-7%,-24%,-11%,-8%,
Cc1ccc(C2=NC(=O)/C(=C/c3cc(O)c(O)c(Br)c3)S2)cc1,3.5µM*,4%,2µM*,3.5µM*,?,?,6.3µM*,RECQ1 conf=22µM*
SMILES,RECQ1 inh-1,TDP1 inh,APEX1 inh,BLM inh,RGS4 inhibitor,GCN5L2 inh,RECQ1 inh-2,others
CC1CCN(S(=O)(=O)c2ccc(NC(=O)N3c4ccccc4Sc4ccccc43)cc2)CC1,-13%,8%,1%,-5%,-10%,2%,.,RECQ1 conf=-10%;RECQ1 ADP FP=42%
Cc1ccc(C2=CC(C)(c3ccc(C)cc3)Nc3nc(C(F)(F)F)nn32)cc1 (stereo not drawn),?,11%,13%,-4%,15%,-11%,-15%,
C=CC[C@@H]1C=C[C@@H](O/N=C2/[C@H]3O[C@@H]3[C@@H](O)[C@H]3[C@H]2CCn2c(=O)n(-c4ccccc4)c(=O)n23)[C@@H](CO)O1,i[11.5 µM],?,-6%[12.4 µM],-9%[12.4 µM],.,.,.,
COc1ccc(C2Oc3ccccc3C(=O)N2Cc2ccccc2)cc1COc1ccc(NC(C)=O)cc1 (stereo not drawn),.,1%,.,.,.,.,.,
O=S1(=O)N=C(Oc2cccc(-c3ccccc3)c2)c2ccccc21,.,2%,.,.,.,.,.,
COc1cccc(-c2nc3c(c(C)nn3-c3ccccc3)c3cc(OC)c(OC)cc23)c1,.,-9%[12.3 µM],.,-7%,11%,2%,.,
CCC(c1nnnn1Cc1ccco1)N(Cc1cc2cc(C)cc(C)c2[nH]c1=O)CC1CCCO1 (stereo not drawn),?,1%,-8%,-10%,-10%[11.4 µM],-22%,-7%,
CC(C)(C)OC(=O)NCc1nnc(-c2cc3ccccc3[nH]2)s1,.,0%,.,.,.,.,.,
COc1ccc(CCNC(=O)CSc2ccc(-c3ccco3)nn2)cc1,35µM*,-2%,?,-18%,-30%,?,?,
CCn1c(C)cc(/C=C2\NC(=O)N(CC(=O)Nc3ccc(F)cc3)C2=O)c1C,3%,4%,31%,-4%,-10%,-9%,.,
Cc1c(-n2c(SC(C)C(=O)NC(N)=O)nc3ccccc3c2=O)c(=O)n(-c2ccccc2)n1C (stereo not drawn),-2%,4%,4%,4%,-1%,-11%,.,RECQ1 conf=1%;RECQ1 ADP FP=5%
Cc1ccc(NCc2nnc(SCC(=O)O)n2Cc2ccccc2)cc1Cl,22%,0%,-3%,0%,7%,-3%,.,RECQ1 conf=8%;RECQ1 ADP FP=3%
O=C(O)CCSc1nnc(COc2cccc3ccccc23)n1-c1cccc(Cl)c1,-5%,7%,3%,-1%,-1%,-6%,.,RECQ1 conf=17%;RECQ1 ADP FP=-13%

# Source: PubChem BioAssay
